PMC8384837, “Expanding the binding specificity for RNA recognition by a PUF domain”

Legend:
Assay in all cases: yeast three-hybrid, YBZ-1, SC-Leu-His + 0.5 mM 3-AT, 4 days
Conditions in all cases: tags: N-Gal4 AD-HA kept; label: inside an RPR1-promoter hybrid RNA with tandem MS2 sites; ssRNA
PUM1 PUF domain R8-LFN = PUM1 PUF domain R8-LFN (Homo sapiens, UniProt Q14671 828-1176, N1122L;Y1123F;Q1126N)
Method in brief: (§1)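 Repeat regions from input (SC-Leu) and selection (SC-Leu-His + 0.5 mM 3-AT) plates were PCR-amplified and Illumina-sequenced after four days of growth. The cells were strain YBZ-1 with a LexA–MS2 coat fusion and a HIS3 reporter, co-expressing Pumilio-1 PUF domain libraries and matching RNA elements from a centromeric plasmid. The interaction score is the log change in variant frequency from input to selection, taken in log2 with a pseudocount of 1 for absent variants.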

PUM1 PUF domain R3-YFV = PUM1 PUF domain R3-YFV (Homo sapiens, UniProt Q14671 828-1176, C935Y;R936F;Q939V)
Method in brief: as §1

PUM1 PUF domain R4-RVF = PUM1 PUF domain R4-RVF (Homo sapiens, UniProt Q14671 828-1176, N971R;H972V;Q975F)
Method in brief: as §1

PUM1 PUF domain R5-PRV = PUM1 PUF domain R5-PRV (Homo sapiens, UniProt Q14671 828-1176, C1007P;Q1011V)
Method in brief: as §1

PUM1 PUF domain R3-RTA = PUM1 PUF domain R3-RTA (Homo sapiens, UniProt Q14671 828-1176, C935R;R936T;Q939A)
Method in brief: as §1

PUM1 PUF domain R3-LFN = PUM1 PUF domain R3-LFN (Homo sapiens, UniProt Q14671 828-1176, C935L;R936F;Q939N)
Method in brief: as §1

Sequence of PUM1 PUF domain R3-YFV (Q14671 828-1176 C935Y/R936F/Q939V): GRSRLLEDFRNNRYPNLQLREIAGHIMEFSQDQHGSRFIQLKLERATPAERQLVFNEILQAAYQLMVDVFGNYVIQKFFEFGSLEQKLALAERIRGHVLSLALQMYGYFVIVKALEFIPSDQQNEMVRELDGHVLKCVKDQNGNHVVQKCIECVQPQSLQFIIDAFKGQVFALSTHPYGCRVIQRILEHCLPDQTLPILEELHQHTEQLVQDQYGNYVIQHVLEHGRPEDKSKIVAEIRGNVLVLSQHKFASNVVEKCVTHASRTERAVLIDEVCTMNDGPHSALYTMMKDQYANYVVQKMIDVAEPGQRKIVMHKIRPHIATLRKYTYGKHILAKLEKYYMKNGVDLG
Sequence of PUM1 PUF domain R8-LFN (Q14671 828-1176 N1122L/Y1123F/Q1126N): as the sequence (Q14671 828-1176 C935Y/R936F/Q939V) above, with Y108C, F109R, V112Q, N295L, Y296F, Q299N counted along it
Sequence of PUM1 PUF domain R5-PRV (Q14671 828-1176 C1007P/Q1011V): as the sequence (Q14671 828-1176 C935Y/R936F/Q939V) above, with Y108C, F109R, V112Q, C180P, Q184V counted along it
Sequence of PUM1 PUF domain R3-RTA (Q14671 828-1176 C935R/R936T/Q939A): as the sequence (Q14671 828-1176 C935Y/R936F/Q939V) above, with Y108R, F109T, V112A counted along it
Sequence of PUM1 PUF domain R4-RVF (Q14671 828-1176 N971R/H972V/Q975F): as the sequence (Q14671 828-1176 C935Y/R936F/Q939V) above, with Y108C, F109R, V112Q, N144R, H145V, Q148F counted along it
Sequence of PUM1 PUF domain R3-LFN (Q14671 828-1176 C935L/R936F/Q939N): as the sequence (Q14671 828-1176 C935Y/R936F/Q939V) above, with Y108L, V112N counted along it

With “GGCUAGAACUAGUGGAUCCCCCGGCGCCCGGCGGCUCGAGCCCGGGUAAGUGUAAAUAGUCUGCAUGCCGCCGGGCGCCAUGCCUGCAGGUCGACUCUAGAAAACAUG” the binding signal (PUM1 PUF domain R8-LFN) was 0.52 log2 enrichment (interaction score), the binding signal (PUM1 PUF domain R3-YFV) was 1.56 log2 enrichment (interaction score) and the binding signal (PUM1 PUF domain R4-RVF) was 2.93 log2 enrichment (interaction score). The binding signal (PUM1 PUF domain R5-PRV) was 3.15 log2 enrichment (interaction score).

With “GGCUAGAACUAGUGGAUCCCCCGGCGCCCGGCGGCUCGAGCCCGGGUAAGUGUAAUUAGUCUGCAUGCCGCCGGGCGCCAUGCCUGCAGGUCGACUCUAGAAAACAUG” the binding signal (PUM1 PUF domain R3-RTA) was 3.27 log2 enrichment (interaction score) and the binding signal (PUM1 PUF domain R3-YFV) was 0.45 log2 enrichment (interaction score).

With “GGCUAGAACUAGUGGAUCCCCCGGCGCCCGGCGGCUCGAGCCCGGGUAAGCGUAAAUAGUCUGCAUGCCGCCGGGCGCCAUGCCUGCAGGUCGACUCUAGAAAACAUG” the binding signal (PUM1 PUF domain R8-LFN) was 2.16 log2 enrichment (interaction score).

For “GGCUAGAACUAGUGGAUCCCCCGGCGCCCGGCGGCUCGAGCCCGGGUAAGUGUAAGUAGUCUGCAUGCCGCCGGGCGCCAUGCCUGCAGGUCGACUCUAGAAAACAUG”, the binding signal (PUM1 PUF domain R3-YFV) was 4.24 log2 enrichment (interaction score) and the binding signal (PUM1 PUF domain R3-LFN) was 5.99 log2 enrichment (interaction score).
